Most compounds without a hit are left out; they make up all but 3.5% or so of the library.
MITF inh: MITF inhibitors, primary screen, biochemical, AlphaScreen, human. AlphaScreen MITF homodimerization, bead proximity signal. inhibition, % at 2.6 µM. 0.91% of 650,000 active. AID 1259374, 2018; in the data active = inhibition above about 50%;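 note: 0% = vehicle wells with protein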
TEAD-YAP block: TEAD-YAP interaction inhibition, primary screen, TEAD-YAP interaction inhibitor project, luminescence, HEK-TIYL cells; AID 1259422, 2018; TEAD-Gal4/YAP UAS-luciferase luminescence; 1.4% of 640,000 active; inhibition, % at 9.12 µM; in the data active = inhibition above about 32%;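 note: 0% = median of test compound wells and 100% = reference inhibitor wells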
GPR151 ag: activators of human GPR151, primary screen, cell-based, PathHunter beta-arrestin, luminescence; AID 1508602, 2020; PathHunter beta-arrestin GPR151 cells; 1% of 650,000 active; G-protein coupled receptor 151 (Homo sapiens), Q8TDV0; activation, % at 11.2 µM; in the data active = activation above about 4.9%;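 note: 0% = median of compound wells and 100% = cells with positive control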
FBW7 activator: FBW7 E3 ligase activators, primary screen, biochemical, AlphaScreen, human; normalized activity (activation), % at 26.1 µM; AlphaScreen FBW7–phospho-cyclin E peptide binding, activator screen; 0.13% of 650,000 active; in the data active = normalized activity above about 1.9%;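 note: purified mutant Fbw7 with reduced substrate affinity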
Target sequence (Q969H0 whole entry, looked up): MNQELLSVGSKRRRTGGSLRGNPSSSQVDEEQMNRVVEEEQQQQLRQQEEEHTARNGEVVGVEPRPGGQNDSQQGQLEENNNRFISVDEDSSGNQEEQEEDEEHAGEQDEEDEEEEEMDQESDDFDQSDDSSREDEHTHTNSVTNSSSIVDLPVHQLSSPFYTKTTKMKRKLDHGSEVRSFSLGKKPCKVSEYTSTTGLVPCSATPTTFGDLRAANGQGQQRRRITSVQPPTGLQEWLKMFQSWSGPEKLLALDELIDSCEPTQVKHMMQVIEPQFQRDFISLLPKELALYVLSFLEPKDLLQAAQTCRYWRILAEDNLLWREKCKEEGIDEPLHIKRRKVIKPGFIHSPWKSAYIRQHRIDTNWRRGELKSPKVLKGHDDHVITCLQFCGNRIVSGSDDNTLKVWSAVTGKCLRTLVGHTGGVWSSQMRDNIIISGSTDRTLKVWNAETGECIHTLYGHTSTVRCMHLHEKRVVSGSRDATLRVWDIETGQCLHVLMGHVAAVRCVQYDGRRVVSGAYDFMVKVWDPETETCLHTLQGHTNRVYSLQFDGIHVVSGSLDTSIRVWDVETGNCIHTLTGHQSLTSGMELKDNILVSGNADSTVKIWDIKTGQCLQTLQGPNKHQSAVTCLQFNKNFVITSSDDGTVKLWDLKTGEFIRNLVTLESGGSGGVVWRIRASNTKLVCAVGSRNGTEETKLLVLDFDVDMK
GPR151 confirm: GPR151 activators, triplicate retest, confirmation, cell-based, PathHunter beta-arrestin, luminescence; shares compounds with GPR151 ag; GPR151 PathHunter beta-arrestin cells, 90 min; % of EA-reagent control over plate median; activation, % at 11.2 µM; 6,700 tested, under 10 active; AID 1508609, 2020;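 active = mean percent activation across replicates above the confirmation screen cutoff of 4.91%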
GPR119 ag: GPR119 activators in beta-arrestin cells, counter-screen for GPR151 activator project, cell-based, PathHunter beta-arrestin, luminescence, triplicate; AID 1508611, 2020; 90 min; 0 = compound-well median, 100 = enzyme-acceptor control; shares compounds with GPR151 ag; 0.3% of 6,700 active; activation, % at 11.2 µM;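 active = mean percent activation in the counterscreen above 29.09%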;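 note: counterscreen on off-target GPR119 to flag nonselective hits from the GPR151 activator screen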
* hit, by the source's call; x = no result given; ! = a repeat was not active.

SMILES	MITF inh	TEAD-YAP block	GPR151 ag	FBW7 activator	GPR151 confirm	GPR119 ag
COc1cc(NC(=O)c2sc3nc4n(c(=O)c3c2C)CCCC4)cc(OC)c1OC	-6	-8	12*	0	0	-1
Clc1ccc(C2C3=C(Nc4ncnn42)c2ccccc2CCC3)cc1 (stereo not given)	-3	-6	6.0*	0	0	4
CC(C)c1nnc(SCC(=O)NC(c2ccccc2)c2ccccc2)n1N	0	-8	6.3*	0	0	-7
COCCCN1C(=O)C(=O)/C(=C(/O)c2cccc(OC)c2)C1c1ccco1 (stereo not given)	29	4	1	0	x	x
CC1CCN(CC(=O)Nc2ccc(Br)cc2)CC1	-3	-25	1	0	x	x
CCc1cccc(NC(=O)CCS(=O)(=O)c2ccc3c(c2)CC(C)N3C(=O)C2CC2)c1 (stereo not given)	8	12	6.2*	0	1	-6
C(=N\Nc1nnnn1-c1cccc2ccccc12)/c1ccncc1	-2	1	1	0	x	x
COc1ccc(OCC(=O)N2c3ccccc3-c3c(ssc3=S)C2(C)C)cc1	15	-4	-1	0	x	x
Cc1cc(C(=O)N2C=CC(C(F)(F)F)=NCC2)nn1C	4	-3	5.0*	0	0	-3
CC1CCCC(NS(=O)(=O)c2cc3c(cc2Cl)NC(=O)CO3)C1C (stereo not given)	14	4	7.8*	0	0	6
CC(C)C(NC(=O)c1ccccc1F)C(=O)OCC(=O)c1ccc(F)cc1 (stereo not given)	2	-9	9.3*	0	-1	0
O=C1CC(N2CCN(c3ccccn3)CC2)C(=O)N1c1ccc(OC(F)(F)Cl)cc1 (stereo not given)	5	-4	0	0	x	x
CC(=O)Nn1c(O)c(C2=c3cc(C)ccc3=NC2=O)sc1=S	9	-4	0	0	x	x
Cc1ccc(S(=O)(=O)Nc2ccc(Cl)c([N+](=O)[O-])c2)cc1	12	-9	6.3*	0	-1	2
CC(C(=O)Nc1nc2ccccc2s1)N1C(=O)c2ccccc2C1=O (stereo not given)	2	-7	9.7*	0	1	-14
Cc1ccc(C(=O)N/C(=C/c2ccc(Cl)cc2)C(=O)NC(C)C)cc1	-6	1	-1	0	x	x
CCCNc1cc(Nc2ccncn2)nc(N)n1	2	-4	18*	0	0	3
O=C(NNC(=O)c1cc2ccccc2cc1O)Nc1cccc([N+](=O)[O-])c1	-5	-7	-2	0	x	x
CCC(=O)Nc1ccc(C(=O)Nc2ccc(C#N)cc2)cc1	-4	-3	0	0	x	x
CC1=C(C(=O)OCc2ccccc2)C(c2cccc(Cl)c2)NC(=O)N1 (stereo not given)	-10	-22	5.0*	0	1	-3
O=C(/C=C/c1c(F)cccc1Cl)NCCN1CCOCC1	-5	-3	6.2*	0	-1	-12
O=C(Nc1ccc(Br)cc1F)NC1CCCCC1	-4	-45	6.6*	0	1	0
O=C(Nc1cc(C(F)(F)F)ccc1F)C1CCCC1	-3	-9	13*	0	1	7
CCCCn1c(C)c(Cc2ccccc2)[nH]c1=O	-12	9	6.1*	0	0	0
COc1ccc(CCNC(=O)c2sc3nc(C)nc(N4CCC(C)CC4)c3c2C)cc1OC	5	-14	1	0	x	x
SMILES	MITF inh	TEAD-YAP block	GPR151 ag	FBW7 activator	GPR151 confirm	GPR119 ag
O=C(Nc1cc(C(F)(F)F)ccc1N1CCOCC1)c1cc([N+](=O)[O-])ccc1Cl	8	81*	5.6*	0	0	-7
COc1ccc(C2Nn3c(C)nnc3SC2C(=O)Nc2ccccc2F)cc1 (stereo not given)	6	7	0	0	x	x
NS(=O)(=O)c1ccc(CCNC(=O)c2cccc(C#CC3(O)CCCCC3)c2)cc1	-9	0	5.0*	0	1	-5
Cc1cc(C(=O)Nc2ccc(Br)c(C)n2)ccc1[N+](=O)[O-]	16	-69	5.0*	0	-1	-2
CC(=O)c1cn(CC(=O)Nc2ccccc2)c2ccccc12	-10	28	1	0	x	x
COc1cccc(NC(=O)CN(C)CC(=O)Nc2ccccc2-c2ccccc2)c1	46	-8	5.7*	0	-1	-10
CCc1ccccc1NC(=S)Nc1nc2ccc(F)cc2s1	-3	46*	5.5*	0	0	-8
COCCCNC(=O)CCCc1ccc(OC)c(C)c1	0	8	13*	0	0	-6
Cc1ccccc1-c1nnc(N(C)C(=O)CC(C)C)s1	6	-41	2	0	x	x
CO[C@H]1C=CO[C@@]2(C)Oc3c(C)c(O)c4c(O)c(c(C=NN5CCN(C)CC5)c(O)c4c3C2=O)NC(=O)C(C)=CC=C[C@H](C)[C@H](O)[C@@H](C)[C@@H](O)[C@@H](C)[C@H](OC(C)=O)[C@@H]1C	-4	x	6.0*!	0	0	-6
c1ccc(CNc2ncnc3sccc23)cc1	-4	2	0	0	x	x
Cc1ccc2c(c1)C(c1ccccc1)N(C(=O)C1CCCC1)CC(=O)N2 (stereo not given)	5	7	-1	1	x	x
O=C(CN(CCc1ccccc1)S(=O)(=O)c1cc(Cl)ccc1Cl)N1CCCC1	21	-3	18*	0	0	-13
O=C(N/N=C/c1cc(I)ccc1O)c1cc(-c2ccccc2)n[nH]1	5	12	1	0	x	x
CCOC(=O)/C(C#N)=C\c1ccc(OCC)cc1	-11	-3	2	0	x	x
Cc1ccc2nc(Cl)c3cc(C(=O)N=C4NC(=O)CN4C)sc3c2c1	0	2	6.1*	0	0	4
COc1ccc(C(=O)COC(=O)c2ccccc2[N+](=O)[O-])cc1	32	2	-7	0	x	x
O=C(O)c1ccc(N2C(=O)c3cccnc3C2=O)cc1	40	8	0	-1	x	x
